For 14 molecules, growth results are on record in PubChem BioAssay (NCI).

Some test systems named below: NCI-H23 lung; NCI-H226 lung; NCI-H322M lung; HOP-62 NSCLC; NCI-H460 lung; HOP-92 NSCLC; NCI-H522 lung; A549/ATCC NSCLC; 786-0 renal; COLO 205 colon.
Common to all, as to experiment: NCI-60 one-dose screen, 48 h (100 = growth as untreated, 0 = no growth, -100 = all killed)
What all share (settings): 10 µM unless noted

Molecules are shown by their SMILES. About 83,000 compounds went through this panel and 20% of them were active in at least one assay; those are over-represented in the sample as a whole.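 A percent growth of 40 corresponds to 60% growth inhibition; 0 means no net growth; -100 means all cells died. Active threshold: below 10.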 Values without a mark were called inactive. Active and inactive are the calls of the source.

Consider `CCN1C(=O)N(CC)C2C1NN=c1s/c(=C3\C(=O)N(C4CCCC4)c4ccccc43)c(=O)n12` (stereo not given), for which the growth in the assay on NCI-H23 lung is 20.1%; in the assay on NCI-H226 lung, 99.8%; in the assay with NCI-H322M lung it was 53%; with HOP-62 NSCLC it was 8.41% (active); in the assay with NCI-H460 lung, -1.48% (active); in the assay on HOP-92 NSCLC, 28.1%. In addition, the growth in the assay with NCI-H522 lung is -5.34% (active); in the assay with A549/ATCC NSCLC, 25.3%; with 786-0 renal, 14.1%; in the assay on COLO 205 colon, -29.2% (active).

For `CC(=O)Nc1nc(C(=O)N2N=C(C)/C(=C/c3ccccc3)C2=O)cs1`, the growth with NCI-H23 lung was 108%; in the assay on NCI-H226 lung it was 107%; with NCI-H322M lung, 102%; with HOP-62 NSCLC, 99.8%; with NCI-H460 lung it was 106%; in the assay with HOP-92 NSCLC it was 108%. For the same molecule, the growth in the assay on NCI-H522 lung was 85.4%; with A549/ATCC NSCLC it was 101%; with 786-0 renal, 105%; in the assay with COLO 205 colon it was 103%.

As for `Nc1c(C(=O)Nc2cccc(Cl)c2Cl)sc2nc3c(cc12)C(=O)CCC3`, the growth in the assay on NCI-H23 lung is 76.1%; in the assay with NCI-H226 lung, 87%; in the assay on NCI-H322M lung, 76.7%; in the assay with HOP-62 NSCLC, 95.3%; with NCI-H460 lung it was 20%; in the assay with HOP-92 NSCLC it was 91.5%. Also, the growth was 12.5% in the assay with NCI-H522 lung, 37.5% in the assay on A549/ATCC NSCLC, 92.4% in the assay on 786-0 renal and 25.8% in the assay with COLO 205 colon.

For `COc1cc(-c2cc(/C=C3\CCCCC3=O)[nH]n2)cc(OC)c1OC`, the growth in the assay with NCI-H23 lung is 95.5%; in the assay on NCI-H226 lung it was 94.6%; in the assay on NCI-H322M lung, 95.3%; with HOP-62 NSCLC, 99.3%; in the assay on NCI-H460 lung, 104%; in the assay on HOP-92 NSCLC it was 86.4%. Moreover, the growth is 76.9% in the assay with NCI-H522 lung, 95.1% in the assay on A549/ATCC NSCLC, 98.1% in the assay with 786-0 renal and 108% in the assay on COLO 205 colon.

Turning to `N=C(N)c1ccc(-c2ccc(-c3ccc(Cl)cc3)o2)nc1`, the growth in the assay on NCI-H23 lung is -81.9% (active); in the assay with NCI-H226 lung, -68.2% (active); in the assay on NCI-H322M lung, -94.5% (active); in the assay on HOP-62 NSCLC it was -85.5% (active); with NCI-H460 lung, -91.6% (active); in the assay on HOP-92 NSCLC, -87.7% (active). In addition, the growth is -78.9% (active) in the assay with NCI-H522 lung, -82.8% (active) in the assay on A549/ATCC NSCLC, -85.1% (active) in the assay with 786-0 renal and -87.5% (active) in the assay with COLO 205 colon.

As for `COc1ccc2c(c1)C=CC(C#N)N2C(=O)c1ccccc1` (stereo not given), the growth in the assay with NCI-H23 lung is 26.4%; with NCI-H226 lung it was 61.6%; in the assay with NCI-H322M lung, 53.9%; in the assay with HOP-62 NSCLC it was 34.6%; in the assay on NCI-H460 lung it was 5.09% (active); with HOP-92 NSCLC it was 34%. Moreover, the growth was 1.91% (active) with NCI-H522 lung, 21.2% with A549/ATCC NSCLC, 23.4% with 786-0 renal and -43.7% (active) with COLO 205 colon.

As for `CCN(Cc1ccc(CN(CC)C(=O)C(Br)Br)cc1)C(=O)C(Br)Br`, the growth with NCI-H23 lung is 43.3%; in the assay with NCI-H226 lung, 59.1%; with NCI-H322M lung, 26.3%; in the assay with HOP-62 NSCLC, 74.8%; with NCI-H460 lung, 2.41% (active); in the assay with HOP-92 NSCLC it was 60.7%. Further, the growth is 32.5% in the assay on NCI-H522 lung, 25.2% with A549/ATCC NSCLC, 59.4% in the assay with 786-0 renal and 3.56% (active) with COLO 205 colon.

For `CCOC(=O)CC/C(C)=N\Nc1ccc([N+](=O)[O-])cc1`, the growth was 99.5% in the assay with NCI-H23 lung; 67.9% in the assay on NCI-H226 lung; 77.3% in the assay with NCI-H322M lung; 63.2% in the assay on HOP-62 NSCLC; 27.1% with NCI-H460 lung; 89.8% in the assay with HOP-92 NSCLC. Also, the growth in the assay on NCI-H522 lung is 38.8%; with A549/ATCC NSCLC it was 24.4%; in the assay with 786-0 renal it was 72.9%; with COLO 205 colon, 34.7%.

Regarding `Nc1ccccc1C#C/C=C\C#Cc1cccc(O)c1`, the growth in the assay with NCI-H23 lung was 97.3%; with NCI-H226 lung it was 95.4%; in the assay with NCI-H322M lung it was 93.6%; in the assay on HOP-62 NSCLC, 40.2%; in the assay on NCI-H460 lung, 34.7%; in the assay with HOP-92 NSCLC it was -30.1% (active). Moreover, the growth with NCI-H522 lung is 52.9%; in the assay with A549/ATCC NSCLC, 64.5%; with 786-0 renal, 61.5%; in the assay with COLO 205 colon, 81.2%.

Consider `CCOc1ccc(/C=C/C=N/NC(N)=S)cc1`, for which the growth with NCI-H23 lung is 78.7%; with NCI-H226 lung, 119%; in the assay with NCI-H322M lung, 91.7%; with HOP-62 NSCLC, 106%; in the assay with NCI-H460 lung, 96%; in the assay on HOP-92 NSCLC, 89.3%. The growth in the assay with NCI-H522 lung was 37.3%; in the assay with A549/ATCC NSCLC, 86.1%; in the assay with 786-0 renal, 56%; with COLO 205 colon it was 84.5%.

Consider `COc1ccc(NC(=O)c2cc3ccccc3nc2Nc2cc(OC)c(OC)c(OC)c2)cc1`, for which the growth was 59.6% in the assay on NCI-H23 lung; 54.5% in the assay on NCI-H226 lung; 90.2% in the assay with NCI-H322M lung; 84.1% in the assay with HOP-62 NSCLC; 50.3% in the assay on NCI-H460 lung; 54.7% in the assay with HOP-92 NSCLC. The growth in the assay on NCI-H522 lung was 57.2%; in the assay with A549/ATCC NSCLC, 50.4%; in the assay on 786-0 renal it was 58%; in the assay on COLO 205 colon, 76.7%.

Take `C/C1=C\CCC2(C)OC2CC2CCC(C)(O)C(CC1)C2(C)C` (stereo not given): the growth with NCI-H23 lung was 99%; in the assay on NCI-H226 lung it was 107%; in the assay on NCI-H322M lung it was 96.5%; in the assay with HOP-62 NSCLC, 101%; with NCI-H460 lung it was 106%; in the assay on HOP-92 NSCLC, -16.4% (active). For the same molecule, the growth with NCI-H522 lung is 88%; in the assay with A549/ATCC NSCLC it was 98%; in the assay on 786-0 renal, 98.9%; in the assay on COLO 205 colon, 109%.

On to `Cc1c(C2=NNC(c3ccc4c(c3)OCO4)C2)[n+]([O-])c2ccccc2[n+]1[O-]` (stereo not given), for which the growth was 93.8% in the assay with NCI-H23 lung; 102% with NCI-H226 lung; 161% with NCI-H322M lung; 92.1% in the assay on HOP-62 NSCLC; 111% in the assay with NCI-H460 lung; 83.6% in the assay with HOP-92 NSCLC. Besides, the growth in the assay with NCI-H522 lung was 95.9%; in the assay with A549/ATCC NSCLC it was 109%; in the assay with 786-0 renal, 106%; in the assay on COLO 205 colon, 101%.

Take `O=c1[nH]c(CN2CCN(c3ccccc3F)CC2)nc2sc3c(c12)CCC3`: the growth was 105% in the assay on NCI-H23 lung; 102% in the assay on NCI-H226 lung; 98.9% with NCI-H322M lung; 92.4% in the assay with HOP-62 NSCLC; 123% in the assay with NCI-H460 lung; 89% with HOP-92 NSCLC. The growth in the assay on NCI-H522 lung was 98.7%; in the assay on A549/ATCC NSCLC, 110%; in the assay with 786-0 renal, 95.8%; in the assay on COLO 205 colon, 91.9%.
